Screens deposited in PubChem BioAssay by The Scripps Research Institute Molecular Screening Center.
DAX1 inh-1: DAX1 (NR0B1) inhibitors, primary screen, cell-based, HEK293, Gal4-DAX1, luciferase luminescence; HEK293 Gal4-DAX1 luciferase reporter; Nuclear receptor subfamily 0 group B member 1 (Homo sapiens), P51843; 340,000 tested, 0.99% active; AID 504766, 2011; inhibition, % at 6.75 µM;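 active means inhibition above the mean over all tested compounds plus 3 SD, cut at about 4.2% in these data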;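 further: inhibition shows as a rise in luminescence from relieved DAX1 repression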
Target sequence (P51843 207-470 limits assumed): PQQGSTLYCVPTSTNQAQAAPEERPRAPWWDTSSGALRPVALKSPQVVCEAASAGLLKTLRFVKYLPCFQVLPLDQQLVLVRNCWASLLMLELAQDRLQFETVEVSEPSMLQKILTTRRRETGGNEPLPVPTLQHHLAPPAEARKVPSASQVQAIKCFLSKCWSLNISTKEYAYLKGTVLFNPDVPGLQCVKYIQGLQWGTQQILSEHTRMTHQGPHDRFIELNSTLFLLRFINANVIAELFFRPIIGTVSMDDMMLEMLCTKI
ssDAF12 agonist: S. stercoralis DAF-12 nuclear receptor activators, primary screen, cell-based, luminescence, HEK293, GRIP1 co-expression, lit1-tk-luc | Nuclear hormone receptor DAF-12 (Strongyloides stercoralis) | 370,000 tested, 1% active | activation, % at 6.8 µM | HEK293 ssDAF-12/GRIP1 lit1-tk-luc reporter; % of 3 µM dafachronic acid response;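 active means activation above the mean over all tested compounds plus 3 SD, cut at about 0.9% in these data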
hcDAF12 agonist: H. contortus DAF-12 nuclear receptor activators, primary screen, cell-based, luminescence, HEK293, lit1-tk-luc reporter. HEK293 hcDAF-12 lit1-tk-luc reporter; 0% DMSO, 100% Δ7-dafachronic acid. activation, % at 6.8 µM. 370,000 tested, 1.4% active;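 active means activation above the mean of all tested compounds plus 3 SD, cut at about 5.5% in these data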
DAX1 inh-2: DAX1 (NR0B1) inhibitors on StAR promoter, primary screen, cell-based, luminescence, SF-1 (NR5A1), full-length DAX-1 | HEK293T StAR-luciferase reporter, SF-1/DAX-1 repression relief | inhibition, % at 6.8 µM | 370,000 tested, 1.1% active | AID 652010, 2013;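 active means inhibition above the mean over all tested compounds plus 3 SD, cut at about 3.6% in these data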;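 further: higher inhibition means more luminescence from relief of DAX-1 repression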
hgDAF-12 ag: H. glycines DAF-12 receptor agonists, primary screen, cell-based, luminescence, HEK293, GAL4 fusion, UAS-luciferase | Nuclear hormone receptor DAF-12 (Heterodera glycines), GAL4 fusion | HEK293 GAL4-hgDAF12 UAS-luciferase reporter, agonist luminescence; normalized to butyrate control | activation, % at 6.8 µM | 370,000 tested, 1.8% active | AID 687014, 2013;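 active means activation above a cutoff set at the mean of all screened compounds plus 3 SD, cut at about 10% in these data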
A number is an active result; 0 = inactive; - = not tested or not shown. The list is not random: actives were taken first. Their share in the collection is about 4.1%.

SMILES | DAX1 inh-1 | ssDAF12 agonist | hcDAF12 agonist | DAX1 inh-2 | hgDAF-12 ag
O=C(Cn1cc(S(=O)(=O)Cc2ccccc2F)c2ccccc21)N1CCOCC1 | 0 | 0 | 0 | 0 | 11
Cn1c(=O)[nH]c2ncn(C)c2c1=O | 0 | 0 | 0 | 0 | 11
CC(=O)N1CCN(C(=O)c2cc3c(s2)CCC(C)C3)CC1 (centres undefined) | 0 | 1.0 | 0 | 3.9 | 0
CCN(CC)c1ccc(NC(=S)NC(=O)c2cccs2)cc1 | 0 | 0 | 0 | 0 | 11
CC(C)(C)c1ccc(S(=O)(=O)N2CCCC2C(=O)N2CCc3ccccc3C2)cc1 (centres undefined) | - | 0 | 0 | 0 | 0
Cc1onc(-c2ccc(Cl)cc2)c1-c1ccn(S(=O)(=O)c2ccccc2)n1 | - | 0 | 0 | 0 | 0
COc1cccc(CNC(=O)CCNC(=O)c2ccco2)c1 | 0 | 0 | 0 | 0 | 0
Cc1nn(-c2ccccc2)c(C)c1/C=N/NC(=O)c1[nH][nH]c(=O)c1C | - | 0 | 0 | 0 | 0
Cc1c(CC(=O)NCCCC(=O)O)c(=O)oc2c(C)c3oc4c(c3cc12)CCCC4 | 4.9 | 0 | 0 | 0 | 0
COc1ccc2c(c1)CCc1c(C(=O)N3CCCCCC3)noc1-2 | 0 | 0 | 0 | 3.8 | 0
C[C@H]1[C@H](NC(=O)c2ccc(C(C)(C)C)cc2)CC[C@@]23CCCN2C(=O)CCC[C@@H]13 | - | 0 | 0 | - | 0
Cc1ccc(-c2nc(C3CCCN(S(=O)(=O)c4ccc(C)c(C)c4)C3)no2)cc1 (centres undefined) | - | 1.0 | 0 | 0 | 0
CC(C)Oc1cccc(-c2n[nH]c(=S)n2N=Cc2ccc(OCc3ccccc3)cc2)c1 | - | 0 | 0 | 0 | 0
O=[N+]([O-])c1cccc(NC(=S)N2CCCC2)c1 | 0 | 0 | 0 | 0 | 0
COc1ccc2c(CCN3C(=O)c4ccccc4C3=O)c(-c3c(CCN4C(=O)c5ccccc5C4=O)c4ccccc4n3C(=O)OC(C)(C)C)[nH]c2c1 | - | 0 | 0 | - | 0
O=C(c1cc2c(c(-c3cccc(-c4ccncc4)c3)n1)[C@@H](CCO)N(C(=O)c1ccc3c(c1)OCO3)C2)N1CCOCC1 | - | 0 | 0 | 3.7 | 0
Cc1cccc(C)c1OCc1cc(C(=O)N2CCCC2c2nonc2C)no1 (centres undefined) | 0 | 0 | 0 | 0 | 0
COCC(=O)N1CCCc2ccccc21 | 0 | 0 | 6.3 | 0 | 0
Cc1ccccc1C(=O)NC1CCN(Cc2ccccc2)CC1 | 0 | 1.4 | 0 | 0 | 0
O=C(Nc1ccc(Cl)c(Cl)c1)Nc1ccccn1 | 0 | 0 | 0 | 0 | 0
COc1cccc(NC(=O)c2ccccc2Br)c1 | 0 | 0 | 0 | 0 | 11
Cc1ccc(/C(N)=N/OC(=O)c2ccc(Cl)cc2Cl)cc1 | 4.7 | 0 | 0 | 0 | 0
COc1cc(CCCN2CCNC[C@@H]2Cc2ccc(O)cc2)cc(OC)c1OC | 0 | 1.0 | 0 | 0 | 0
CCCOC1CCCN(C(=O)CCc2nnc(Cc3cccc(C)c3)o2)C1 (centres undefined) | 0 | 0 | 0 | 0 | 11
NC(=O)c1ccsc1NC(=O)COC(=O)c1cccnc1Cl | 0 | 0 | 0 | 0 | 10.7
SMILES | DAX1 inh-1 | ssDAF12 agonist | hcDAF12 agonist | DAX1 inh-2 | hgDAF-12 ag
CC1CCC(NC(=O)Cn2c(=O)[nH]c3ccsc3c2=O)CC1 (centres undefined) | 0 | 0 | 0 | 0 | 0
O=C(Nc1ccccn1)c1ccc(S(=O)(=O)N2CCCCC2)cc1 | 0 | 0 | 0 | 3.8 | 0
CCOC(=O)Cc1cc(=O)n2[nH]c(-c3ccccc3)cc2n1 | 0 | - | - | - | -
Cn1cccc1-c1nc2ccc([N+](=O)[O-])cc2[nH]1 | 0 | 0 | 0 | 0 | 11
CC1(C)CC(=O)C=C(c2ccccc2-c2cccc(C(N)=O)c2)C1=O | - | 0 | 0 | 0 | 0
Cc1cccc(C(=O)O/N=C(\N)c2ccc(Cl)cc2)c1 | 0 | 1.0 | 5.6 | 0 | 0
COc1ccc(NC(=O)CSc2nc(C)cc(=O)[nH]2)cc1OC | - | 0 | 0 | 0 | 0
COc1ccc(C2CC(c3cccs3)=NN2C(=O)CN2CCCCC2)cc1 (centres undefined) | - | 3.1 | 0 | 0 | 0
N/C(=N\OC(=O)Cc1ccc(-c2ccccc2)cc1)c1ccccn1 | 0 | 0 | 0 | 0 | 0
COc1ccc(CSc2nnc(SCC(=O)Nc3ccc4c(c3)OCO4)s2)cc1 | - | 0 | 0 | 0 | 0
O=C(/C=C/C=C/c1ccc2c(c1)OCO2)N1CCCCC1 | 5.3 | 0 | 0 | 0 | 0
O=[N+]([O-])c1cccc(-n2nnnc2CN2CCCC2)c1 | 0 | 0 | 0 | 0 | 0
CCCCCN1CCCCC(NC(=O)c2cccc(F)c2)C1=O (centres undefined) | - | 0 | 0 | 0 | 0
O=C(c1cc(COc2ccc(F)cc2Cl)on1)N1CCCCCC1 | 0 | 0 | 0 | 0 | 0
COC(=O)[C@]12C[C@H](CC(=O)NCC3CCCCC3)C(=O)N(Cc3ccccc3)C1=C[C@H](C(C)C)O[C@@H]2C1CC1 | - | 0 | 0 | 0 | 0
c1cn2cc(CSC3CCCCC3)nc2s1 | 0 | 0 | 0 | 0 | 13
CCOC(=O)CC[C@@]1(C(=O)OCC)C[C@@H](CC(=O)NCc2ccc(C)o2)C(=O)N2CCCC=C21 | - | 0 | 0 | 0 | 0
Cc1ccc2c(c1)C1CS(=O)(=O)N(C3CCCC3)CN1C2 (centres undefined) | - | 0 | 0 | 0 | 0
CCOC(=O)CC(=O)Nc1nnc(C(C)C)s1 | 5.3 | 0 | 0 | 0 | 0
Cc1nn2c(-c3ccncc3)ccnc2c1Cl | 0 | 0 | 0 | 0 | 12
